ATG4B inhibitor = ATG4B (human) cysteine protease inhibition; Q9Y4P1; ATG4B cleavage of LC3-PLA2, NBD-HPC fluorescence, 1 h; inhibition, % at 8.33 µM; 340,000 compounds, 0.51% hits; AID 504462; in the data active means inhibition above about 40%
Target sequence (Q9Y4P1 whole entry, looked up): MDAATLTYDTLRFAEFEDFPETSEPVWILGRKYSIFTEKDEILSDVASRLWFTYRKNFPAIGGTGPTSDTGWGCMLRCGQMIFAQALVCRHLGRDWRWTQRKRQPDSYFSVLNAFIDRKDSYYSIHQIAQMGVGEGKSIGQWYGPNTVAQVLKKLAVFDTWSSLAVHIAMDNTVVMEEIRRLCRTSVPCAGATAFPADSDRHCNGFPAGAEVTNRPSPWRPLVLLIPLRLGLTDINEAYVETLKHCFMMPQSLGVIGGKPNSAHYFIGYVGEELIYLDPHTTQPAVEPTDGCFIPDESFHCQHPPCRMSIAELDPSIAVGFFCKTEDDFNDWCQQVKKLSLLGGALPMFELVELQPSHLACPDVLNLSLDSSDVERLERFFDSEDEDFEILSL
Efflux pump mplx = blocks antifungal efflux pumps in multiplex yeast assay | 330,000 compounds, 0.44% hits | inhibition, % at 10 µM | S. cerevisiae Candida pump triplex, Nile Red efflux;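 active means plate passing quality check with inhibition over a set limit, or well fluorescence over plate mean plus 4 SD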;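 further: Nile Red retained in pooled yeast measured as flow cytometry median fluorescence; higher means more Nile Red kept so more efflux inhibition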
V-ATPase pH = regulators of yeast V-ATPase proton transport; response, % at 10 µM; 350,000 compounds, 0.37% hits; S. cerevisiae, pHLuorin cytosolic pH fluorescence; in the data active means response mostly above about 7.3%, no sharp cut-off; inactive means mostly below about 5.4%; further: actives read high
SUMO Mot1 rescue = blocks SUMOylation pathway, rescuing yeast Mot1-301 growth; S. cerevisiae Mot1-301 growth rescue, ATP luminescence, 38.5C; percent above DMSO median, 100 means doubled; growth rescue, % at 18.8 µM; 320,000 compounds, 1% hits; AID 2716;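 active means every valid replicate shows activation above 250% relative to neutral control wells; inactive means the rest, any valid replicate at or below 250%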
AI-2 QS modul = Vibrio harveyi AI-2 quorum sensing modulation | activity change, % at 7.5 µM | 300,000 compounds, 0.4% hits | Vibrio harveyi JMH597 AI-2 luminescence/OD600 ratio, 9 h; hits give low values; strain lacks LuxN and CqsS sensors; 0 = neutral-control median; in the data active means activity change below about -75%, passing the limit was not always enough;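 further: luminescence divided by OD600 gain over 9 h not by final OD600 alone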
A number is an active result; - = inactive; . = no result given; ! = a repeat was not active. In the library only some 2.5% were active in any assay of this set; here they are far more common.

SMILES	ATG4B inhibitor	Efflux pump mplx	V-ATPase pH	SUMO Mot1 rescue	AI-2 QS modul
OCCN1CCOCCN(CCO)CCOCC1	-	-	-	-	-
CCOC(=O)c1[nH]c2ccc(C)cc2c1NC(=O)CN1CCCCC1	-	-	-	-	-
CCOC(=O)c1nn(-c2ccc(C)cc2)c(C)c1C(C)=O	-	-	-	-	-
CC1CCN(S(=O)(=O)c2ccc(C(=O)N3CCCC(C(F)(F)F)C3)cc2)CC1 (stereo not given)	-	-	-	-	-
Cc1ccc(NS(=O)(=O)c2ccc(NS(=O)(=O)c3cccs3)cc2)cc1	-	-	-	302.5	-
Cc1ccc(-c2csc(NCCn3c(C)nc4cc(C(F)(F)F)ccc43)n2)cc1	-	-	-	-	.
COc1cc2cc(CN(C(=O)NC3CCCCC3)C3CCCC3)c(=O)[nH]c2cc1OC	-	-	-	-	-
CCc1nn(-c2ccccc2)c(N)c1C#N	-	-	-	290	-
O=S(=O)(NC1CC2CCC1C2)c1ccc(Br)s1 (stereo not given)	-	-	-	450	-
CCOc1nc(CC(C)C)c2c(c1C#N)CC(C)(C)OC2	-	-	20.3	-	-
Cc1ccc(C(=O)NCc2ccccc2)cc1Br	-	-	-	-	-77
COc1ncnc(-c2ccccc2)c1-c1ccccc1	-	-	-	-	-
O=c1cc(-c2ccccc2)cc(-c2ccccc2)n1O	-	-	-	-	-82
O=C(CNS(=O)(=O)c1ccc2ccccc2c1)OCc1nnc(-c2ccccc2)o1	-	-	-	-	-
CCn1c(=O)c2ccccc2n(Cc2cccc(C)c2)c1=O	-	-	-	-	-
CCOc1ccc2nc(N3CCC(C(=O)NC4CCCCC4)CC3)sc2c1	-	-	-	344	-
Clc1ccc(CSc2nnc(-c3c[nH]c4ccccc34)o2)cc1	-	-	-	-	-77
CCN(C(=O)COc1ccccc1)c1nnc(-c2cccnc2)s1	-	-	26	-	-
CCCS(=O)(=O)C(=C1NCCO1)S(=O)(=O)CCC	-	-	-	351	-
FC(F)(F)c1cc(-c2ccccc2)nc(NCc2cccnc2)n1	-	-	20	-	-
CC(C)c1ccc2c(c1)C1(NN=C(c3ccccc3)S1)C(=O)N2 (stereo not given)	-	-	-	-	-90.7
O=C(CCCN1CCC(O)(c2ccc(Cl)cc2)CC1)c1ccc(F)cc1	-	-	-	588!	-
CC1CC(=O)c2c(cc3c(-c4c(O)cc(O)c5c(O)c6c(cc45)OC(C)CC6=O)c(O)cc(O)c3c2O)O1 (stereo not given)	-	-	-	-	-82
Cc1c(C)c2c(OCC(=O)N3CCC(C(N)=O)CC3)cc3c(c2oc1=O)CCC(C)(C)O3	-	-	-	610	-
CC1CCCC(C)N1S(=O)(=O)c1ccc(Cl)cc1 (stereo not given)	-	-	-	-	-
SMILES	ATG4B inhibitor	Efflux pump mplx	V-ATPase pH	SUMO Mot1 rescue	AI-2 QS modul
Cc1cc(NC(=O)COC(=O)C2CC(=O)N(c3ccc(Cl)cc3)C2)no1 (stereo not given)	-	-	16	-	.
c1ccc(-c2onc(-c3ccco3)c2-c2ccc3[nH]ccc3c2)cc1	-	-	-	-	-
COc1cc(N=c2c([N+](=O)[O-])nn(-c3ccc4c(c3)OCCO4)n2O)cc(OC)c1	-	-	-	274	-
CCOC(=O)c1[nH]c2ccccc2c1NC(C)=O	-	-	-	-	-
Cc1ccccc1N1CCN(C2CCCN(C(=O)CCC(=O)N(C)C)C2)CC1 (stereo not given)	-	-	-	293.9	-
Cc1cccc(CSCc2ccc(C(=O)NCC3CCCO3)o2)c1 (stereo not given)	-	-	-	315	-
O=C(c1cc(NC(=O)C23CC4CC(CC(C4)C2)C3)cc(NC(=O)C23CC4CC(CC(C4)C2)C3)c1)N1CCCCC1	-	1.1	.	-	-
COc1ccc(CCNC(=O)C2CCCN(S(C)(=O)=O)C2)cc1OC (stereo not given)	-	-	-	-	-292
COc1ccc(-c2cc(C(F)(F)F)nc(S(C)(=O)=O)n2)cc1	-	-	-	589	-
CCCCN(Cc1nc2ccccc2c(=O)[nH]1)C(=O)CN1C(=O)NC2(CCCCC2)C1=O	-	-	-	-	.
CCOC(=O)C1=CCN(Cc2ccccc2)CC1	-	-	-	-	-
N#C/C(=C/c1ccc(N2CCCCC2)o1)C(=O)Nc1ccc2ccccc2c1	-	.	41.1	.	-
Cc1cccc(NC(=O)CNC(=O)c2cc(C3CC3)nn2-c2ccccc2)c1C	-	.	24	.	.
CN(CCC#N)C(=O)CC1(Cc2ccccc2)CCOC(C)(C)C1 (stereo not given)	-	-	-	-	-
CCSc1nnc(NC(=O)Cn2cnc3ccccc3c2=O)s1	-	-	-	-	-80.6
COc1ccc(C2NC(=O)CS2)cc1OC (stereo not given)	-	-	-	-	-
N#Cc1c(NC(=O)c2ccc(Cn3cc(Br)cn3)o2)sc2c1CCCCC2	-	-	-	-	-
Cc1ccc(CCNC(=O)c2nn(C)c3c2CS(=O)(=O)c2ccccc2-3)cc1	-	-	-	-	-
COc1ccc(S(=O)(=O)N2CCCCCC2)cc1NC(=O)CN(C)Cc1ccc2c(c1)OCO2	-	-	-	-	.
Cc1ccccc1C(=O)Nc1nnc(-c2ccc(F)cc2)o1	-	-	-	-	-82
Cc1ccc(S(=O)(=O)N2CCOCC2)cc1C(=O)Nc1ccc(C(N)=O)cc1	-	-	16	-	-
Clc1ccc(CN2C3=NCCCN3c3ccccc32)c(Cl)c1	-	-	-	-	-
CCOC(=O)c1ccccc1NC(=O)Cc1ccccc1OC	-	-	-	391	-
COc1cc([N+](=O)[O-])cc(/C=N/NC(=O)c2cncc(Br)c2)c1O	-	-	-	-	-
CC(=O)NC12CC3CC(C1)CC(C(=O)N1CCN(S(=O)(=O)c4cccc(C(F)(F)F)c4)CC1)(C3)C2	-	-	-	-	-
SMILES	ATG4B inhibitor	Efflux pump mplx	V-ATPase pH	SUMO Mot1 rescue	AI-2 QS modul
CCN1CCN(Cc2ccc(NC(=O)c3cc(NC(=O)c4nccnc4N)cc(OC)c3)cc2C(F)(F)F)CC1	-	-	-	353	-
Cc1cccc(C(=O)N[C@H](C(=O)Nc2nccs2)C(C)C)c1	-	-	-	-	-
BrC(/C=C\c1ccccc1)=N/Nc1nc(N2CCOCC2)nc(N2CCOCC2)n1	-	-	-	320	-
Cc1ccc(NS(=O)(=O)c2cccc(C(=O)N3CCN(C(=O)c4ccco4)CC3)c2)cc1	-	-	-	-	.
CC(C)N(CCCNC(=O)C1CCN(C(=O)c2cc3sccc3n2C)CC1)Cc1ccccc1	-	-	-	-	-
CCOc1ccc(OCCn2nnc3ccccc3c2=O)cc1	-	-	-	-	-
Cc1ccc2nc(-c3ccc(O)cc3)oc2c1	-	-	-	-	.
Cc1ccc(/C=C2/Sc3ccccc3N(CC(=O)NCCCOC(C)C)C2=O)cc1	-	-	-	-	-
CC(C)(C)c1ccc(C(=O)c2c[nH]c(C(=O)NCCCn3ccnc3)c2)cc1	-	-	-	324	-
CN1CCc2c(sc3c2c(=O)n(-c2cccc(Cl)c2)c2nncn32)C1	-	-	-	-	-

Assay outcomes from PubChem.
